# What was measured:
# Assay in all cases: DAPPL (digital affinity profiling via proximity ligation, sequencing); 10 mM Tris-HCl pH 7.5, 50 mM NaCl, 1 mM DTT, 4% glycerol, room temperature, 30 min; GST-TFs on glutathione beads, 16-mer random dsDNA library, 0.1% formaldehyde crosslink after washing; high values mean tight binding
# [1] = biological target: T1, FLI1 (Homo sapiens, UniProt Q01543 1-452); conditions: protein: recombinant; tags: N-terminal GST; dsDNA, one strand shown
# T1 sequence: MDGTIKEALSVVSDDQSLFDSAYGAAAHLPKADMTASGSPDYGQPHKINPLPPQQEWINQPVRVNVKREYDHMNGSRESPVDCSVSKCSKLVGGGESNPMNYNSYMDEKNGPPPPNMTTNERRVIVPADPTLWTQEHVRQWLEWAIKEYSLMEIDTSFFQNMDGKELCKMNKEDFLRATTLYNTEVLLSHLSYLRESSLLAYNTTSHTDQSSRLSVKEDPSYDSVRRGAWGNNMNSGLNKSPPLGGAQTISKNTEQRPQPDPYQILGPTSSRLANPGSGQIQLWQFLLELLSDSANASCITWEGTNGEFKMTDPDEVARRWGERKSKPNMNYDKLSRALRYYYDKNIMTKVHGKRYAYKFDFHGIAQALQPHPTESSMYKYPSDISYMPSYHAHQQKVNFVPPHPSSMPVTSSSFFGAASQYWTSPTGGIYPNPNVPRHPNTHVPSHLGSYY
# How it was run: (§1)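 Sequencing on an Illumina NextSeq500 followed washing, crosslinking with 0.1% formaldehyde, proximity ligation (BsaI/T4 ligase, 1 h, 37 °C) and PCR amplification of pools that had been incubated for 30 min at room temperature with 200 nmole of a random double-stranded 16-mer DNA library in Tris/NaCl/DTT/glycerol buffer. Each pool held DNA-barcoded human transcription factors, expressed in yeast as GST fusions and captured on glutathione beads, plus a tag-only sample. Binding signal is a hexamer's read frequency for a factor divided by its frequency in the tag-only sample.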
# [2] = biological target: T2, ELK1 (Homo sapiens, UniProt P19419 1-428); conditions: protein: recombinant; tags: N-terminal GST; dsDNA, one strand shown
# T2 sequence: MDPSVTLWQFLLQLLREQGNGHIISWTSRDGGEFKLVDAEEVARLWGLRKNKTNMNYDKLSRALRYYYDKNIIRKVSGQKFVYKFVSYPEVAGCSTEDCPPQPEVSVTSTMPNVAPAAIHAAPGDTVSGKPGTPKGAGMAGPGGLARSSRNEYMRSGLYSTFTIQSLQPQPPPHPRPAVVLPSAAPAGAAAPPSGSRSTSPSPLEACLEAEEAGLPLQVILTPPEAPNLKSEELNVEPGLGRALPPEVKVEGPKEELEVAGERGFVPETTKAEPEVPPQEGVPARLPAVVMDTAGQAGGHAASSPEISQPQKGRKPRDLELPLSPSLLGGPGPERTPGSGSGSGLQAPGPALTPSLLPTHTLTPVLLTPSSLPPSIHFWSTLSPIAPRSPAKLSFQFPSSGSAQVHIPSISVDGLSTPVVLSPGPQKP
# How it was run: as §1
# [3] = biological target: T3, GABPA (Homo sapiens, UniProt Q06546 1-454); conditions: protein: recombinant; tags: N-terminal GST; dsDNA, one strand shown
# T3 sequence: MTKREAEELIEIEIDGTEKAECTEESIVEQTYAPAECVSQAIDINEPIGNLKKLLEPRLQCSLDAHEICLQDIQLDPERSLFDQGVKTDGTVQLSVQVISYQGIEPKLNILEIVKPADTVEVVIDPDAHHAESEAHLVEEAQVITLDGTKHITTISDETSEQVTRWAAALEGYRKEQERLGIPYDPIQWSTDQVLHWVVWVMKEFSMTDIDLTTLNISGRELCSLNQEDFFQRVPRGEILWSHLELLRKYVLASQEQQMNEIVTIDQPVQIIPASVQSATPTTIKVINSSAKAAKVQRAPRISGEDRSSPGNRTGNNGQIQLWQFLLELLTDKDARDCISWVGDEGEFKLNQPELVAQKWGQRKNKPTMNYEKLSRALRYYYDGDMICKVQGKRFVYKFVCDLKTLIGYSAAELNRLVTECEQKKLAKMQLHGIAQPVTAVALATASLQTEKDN
# How it was run: as §1
# [4] = biological target: T4, ERG (Homo sapiens, UniProt P11308 1-479); conditions: protein: recombinant; tags: N-terminal GST; dsDNA, one strand shown
# T4 sequence: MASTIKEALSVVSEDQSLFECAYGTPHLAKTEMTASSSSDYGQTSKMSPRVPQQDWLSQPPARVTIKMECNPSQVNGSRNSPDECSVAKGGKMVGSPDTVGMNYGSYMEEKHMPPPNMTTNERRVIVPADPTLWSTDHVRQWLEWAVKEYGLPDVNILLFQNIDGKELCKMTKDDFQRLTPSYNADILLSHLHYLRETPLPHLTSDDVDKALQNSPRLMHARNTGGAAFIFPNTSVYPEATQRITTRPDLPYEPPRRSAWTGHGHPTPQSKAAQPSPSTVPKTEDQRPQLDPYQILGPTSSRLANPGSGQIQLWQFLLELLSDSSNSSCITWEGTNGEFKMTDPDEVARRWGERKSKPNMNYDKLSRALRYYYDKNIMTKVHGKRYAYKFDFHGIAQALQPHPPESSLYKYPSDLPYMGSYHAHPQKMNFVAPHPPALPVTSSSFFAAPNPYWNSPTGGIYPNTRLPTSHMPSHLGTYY
# How it was run: as §1
# [5] = biological target: ELF1 (Homo sapiens, UniProt P32519 1-619); conditions: protein: recombinant; tags: N-terminal GST; dsDNA, one strand shown
# How it was run: as §1
# [6] = biological target: T5, EHF (Homo sapiens, UniProt Q9NZC4 1-300); conditions: protein: recombinant; tags: N-terminal GST; dsDNA, one strand shown
# T5 sequence: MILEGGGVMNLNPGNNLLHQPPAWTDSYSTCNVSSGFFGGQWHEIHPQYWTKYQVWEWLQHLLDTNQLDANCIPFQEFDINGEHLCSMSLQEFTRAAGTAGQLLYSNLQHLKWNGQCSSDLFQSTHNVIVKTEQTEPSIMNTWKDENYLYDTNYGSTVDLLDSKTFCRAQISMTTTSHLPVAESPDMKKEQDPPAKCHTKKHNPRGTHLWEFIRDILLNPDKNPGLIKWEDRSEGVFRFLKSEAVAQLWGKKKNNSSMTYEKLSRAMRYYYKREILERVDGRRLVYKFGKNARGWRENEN
# How it was run: as §1
# [7] = biological target: SPI1 (Homo sapiens, UniProt P17947 1-270); conditions: protein: recombinant; tags: N-terminal GST; dsDNA, one strand shown
# How it was run: as §1
# [8] = biological target: SPIB (Homo sapiens, UniProt Q01892 1-262); conditions: protein: recombinant; tags: N-terminal GST; dsDNA, one strand shown
# How it was run: as §1
# [9] = biological target: T6, ELK3 (Homo sapiens, UniProt P41970 1-407); conditions: protein: recombinant; tags: N-terminal GST; dsDNA, one strand shown
# T6 sequence: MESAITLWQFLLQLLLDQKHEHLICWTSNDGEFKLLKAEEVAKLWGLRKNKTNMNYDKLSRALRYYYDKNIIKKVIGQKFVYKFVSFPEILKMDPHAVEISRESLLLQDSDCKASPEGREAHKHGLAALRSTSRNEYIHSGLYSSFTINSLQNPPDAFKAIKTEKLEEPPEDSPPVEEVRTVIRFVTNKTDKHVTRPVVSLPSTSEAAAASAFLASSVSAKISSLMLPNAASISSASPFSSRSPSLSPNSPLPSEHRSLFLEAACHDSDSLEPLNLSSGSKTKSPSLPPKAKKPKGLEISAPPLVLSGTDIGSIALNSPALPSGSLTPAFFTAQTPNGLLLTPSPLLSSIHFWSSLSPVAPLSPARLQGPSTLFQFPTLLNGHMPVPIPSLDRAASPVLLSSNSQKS
# How it was run: as §1
# [10] = biological target: T7, FEV (Homo sapiens, UniProt Q99581 1-238); conditions: protein: recombinant; tags: N-terminal GST; dsDNA, one strand shown
# T7 sequence: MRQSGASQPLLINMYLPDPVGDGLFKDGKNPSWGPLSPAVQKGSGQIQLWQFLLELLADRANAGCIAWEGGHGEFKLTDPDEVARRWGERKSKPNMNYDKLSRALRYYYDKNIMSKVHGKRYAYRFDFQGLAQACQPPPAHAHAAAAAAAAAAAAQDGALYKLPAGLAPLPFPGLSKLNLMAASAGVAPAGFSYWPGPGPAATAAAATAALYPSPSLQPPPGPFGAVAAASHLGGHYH
# How it was run: as §1
# [11] = biological target: ETV5 (Homo sapiens, UniProt P41161 1-510); conditions: protein: recombinant; tags: N-terminal GST; dsDNA, one strand shown
# How it was run: as §1
# [12] = biological target: HSF1 (Homo sapiens, UniProt Q00613 1-529); conditions: protein: recombinant; tags: N-terminal GST; chain copies: 3; dsDNA, one strand shown
# How it was run: as §1
# [13] = biological target: T8, SPIC (Homo sapiens, UniProt Q8N5J4 1-248); conditions: protein: recombinant; tags: N-terminal GST; dsDNA, one strand shown
# T8 sequence: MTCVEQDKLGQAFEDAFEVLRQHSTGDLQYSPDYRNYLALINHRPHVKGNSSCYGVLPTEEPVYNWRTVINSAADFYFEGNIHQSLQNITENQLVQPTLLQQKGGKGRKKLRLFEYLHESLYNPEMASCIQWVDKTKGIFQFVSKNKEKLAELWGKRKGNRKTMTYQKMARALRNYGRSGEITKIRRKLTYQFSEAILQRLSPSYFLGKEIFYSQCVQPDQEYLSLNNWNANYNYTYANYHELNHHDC
# How it was run: as §1
# [14] = biological target: ELF4 (Homo sapiens, UniProt Q99607 1-663); conditions: protein: recombinant; tags: N-terminal GST; dsDNA, one strand shown
# How it was run: as §1
# [15] = biological target: T9, ELK4 (Homo sapiens, UniProt P28324-2 1-405); conditions: protein: recombinant; tags: N-terminal GST; dsDNA, one strand shown
# T9 sequence: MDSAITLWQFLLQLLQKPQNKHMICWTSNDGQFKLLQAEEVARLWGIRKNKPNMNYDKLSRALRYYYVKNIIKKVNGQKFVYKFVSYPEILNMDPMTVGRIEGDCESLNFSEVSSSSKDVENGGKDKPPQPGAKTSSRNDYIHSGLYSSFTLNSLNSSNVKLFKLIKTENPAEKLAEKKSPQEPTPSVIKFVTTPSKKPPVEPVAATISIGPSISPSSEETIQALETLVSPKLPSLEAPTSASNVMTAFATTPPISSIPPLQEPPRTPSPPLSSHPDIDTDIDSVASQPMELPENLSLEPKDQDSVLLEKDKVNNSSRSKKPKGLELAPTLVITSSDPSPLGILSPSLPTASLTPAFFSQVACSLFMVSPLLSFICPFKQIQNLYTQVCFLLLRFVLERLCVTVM
# How it was run: as §1
# [16] = biological target: T10, ETV2 (Homo sapiens, UniProt O00321 1-342); conditions: protein: recombinant; tags: N-terminal GST; dsDNA, one strand shown
# T10 sequence: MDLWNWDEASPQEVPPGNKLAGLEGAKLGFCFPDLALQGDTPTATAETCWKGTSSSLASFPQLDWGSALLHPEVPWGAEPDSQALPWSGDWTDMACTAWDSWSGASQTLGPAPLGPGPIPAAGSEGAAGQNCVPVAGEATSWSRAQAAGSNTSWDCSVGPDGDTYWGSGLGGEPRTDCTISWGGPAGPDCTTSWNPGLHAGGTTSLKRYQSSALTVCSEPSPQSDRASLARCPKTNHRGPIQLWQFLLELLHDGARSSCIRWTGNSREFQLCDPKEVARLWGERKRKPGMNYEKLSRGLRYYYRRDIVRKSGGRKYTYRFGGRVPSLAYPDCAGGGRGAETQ
# How it was run: as §1
# [17] = biological target: T11, ELF3 (Homo sapiens, UniProt P78545 1-371); conditions: protein: recombinant; tags: N-terminal GST; dsDNA, one strand shown
# T11 sequence: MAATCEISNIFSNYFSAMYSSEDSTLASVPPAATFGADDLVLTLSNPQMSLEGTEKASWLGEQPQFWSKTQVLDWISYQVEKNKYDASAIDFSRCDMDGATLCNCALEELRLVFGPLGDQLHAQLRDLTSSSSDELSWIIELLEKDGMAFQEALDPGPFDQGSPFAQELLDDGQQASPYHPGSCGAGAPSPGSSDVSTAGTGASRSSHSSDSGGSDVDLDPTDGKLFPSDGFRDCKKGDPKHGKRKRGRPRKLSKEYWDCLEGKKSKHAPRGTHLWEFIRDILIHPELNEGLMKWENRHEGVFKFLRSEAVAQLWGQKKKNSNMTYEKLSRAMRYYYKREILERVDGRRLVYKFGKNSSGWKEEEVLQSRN
# How it was run: as §1
# [18] = biological target: CRX (Homo sapiens, UniProt O43186 1-299); conditions: protein: recombinant; tags: N-terminal GST; dsDNA, one strand shown
# How it was run: as §1
# [19] = biological target: ETV1 (Homo sapiens, UniProt P50549 1-477); conditions: protein: recombinant; tags: N-terminal GST; dsDNA, one strand shown
# How it was run: as §1
# ETV1, sequence (P50549 whole entry): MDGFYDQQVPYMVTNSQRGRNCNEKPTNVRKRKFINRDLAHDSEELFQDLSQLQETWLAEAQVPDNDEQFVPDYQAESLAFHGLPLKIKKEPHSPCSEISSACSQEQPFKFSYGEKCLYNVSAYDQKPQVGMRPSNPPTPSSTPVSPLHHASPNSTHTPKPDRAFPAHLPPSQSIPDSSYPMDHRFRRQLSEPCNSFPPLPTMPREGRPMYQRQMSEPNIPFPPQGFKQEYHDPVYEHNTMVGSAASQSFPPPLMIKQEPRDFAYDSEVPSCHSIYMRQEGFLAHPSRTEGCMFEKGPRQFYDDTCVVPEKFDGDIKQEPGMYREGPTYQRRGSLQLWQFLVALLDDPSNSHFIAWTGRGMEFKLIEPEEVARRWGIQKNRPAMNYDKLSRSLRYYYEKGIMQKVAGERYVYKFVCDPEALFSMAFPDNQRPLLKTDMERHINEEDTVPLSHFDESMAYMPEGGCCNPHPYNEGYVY
# ETV5, sequence (P41161 whole entry): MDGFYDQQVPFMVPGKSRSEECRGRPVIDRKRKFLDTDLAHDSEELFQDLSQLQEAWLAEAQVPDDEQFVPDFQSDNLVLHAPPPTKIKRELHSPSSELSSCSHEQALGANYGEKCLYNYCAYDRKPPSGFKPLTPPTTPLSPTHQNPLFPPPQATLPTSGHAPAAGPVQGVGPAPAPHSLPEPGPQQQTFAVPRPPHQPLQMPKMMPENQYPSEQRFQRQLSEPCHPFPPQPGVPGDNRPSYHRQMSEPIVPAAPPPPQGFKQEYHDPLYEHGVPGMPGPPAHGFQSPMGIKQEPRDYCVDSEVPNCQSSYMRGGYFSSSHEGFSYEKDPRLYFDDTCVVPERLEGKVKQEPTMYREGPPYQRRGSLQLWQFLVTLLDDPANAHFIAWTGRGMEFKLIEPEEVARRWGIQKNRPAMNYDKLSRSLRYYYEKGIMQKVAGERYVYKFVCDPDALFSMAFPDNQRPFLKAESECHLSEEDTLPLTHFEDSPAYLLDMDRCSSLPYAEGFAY
# SPIB, sequence (Q01892 whole entry): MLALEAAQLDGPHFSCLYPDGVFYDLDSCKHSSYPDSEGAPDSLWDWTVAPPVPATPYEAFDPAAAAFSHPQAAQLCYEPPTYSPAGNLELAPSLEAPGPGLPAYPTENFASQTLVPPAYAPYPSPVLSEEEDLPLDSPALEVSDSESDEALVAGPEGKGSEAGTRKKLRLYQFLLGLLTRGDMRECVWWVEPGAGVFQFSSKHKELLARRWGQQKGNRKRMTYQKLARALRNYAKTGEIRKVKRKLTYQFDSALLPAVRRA
# ELF4, sequence (Q99607 whole entry): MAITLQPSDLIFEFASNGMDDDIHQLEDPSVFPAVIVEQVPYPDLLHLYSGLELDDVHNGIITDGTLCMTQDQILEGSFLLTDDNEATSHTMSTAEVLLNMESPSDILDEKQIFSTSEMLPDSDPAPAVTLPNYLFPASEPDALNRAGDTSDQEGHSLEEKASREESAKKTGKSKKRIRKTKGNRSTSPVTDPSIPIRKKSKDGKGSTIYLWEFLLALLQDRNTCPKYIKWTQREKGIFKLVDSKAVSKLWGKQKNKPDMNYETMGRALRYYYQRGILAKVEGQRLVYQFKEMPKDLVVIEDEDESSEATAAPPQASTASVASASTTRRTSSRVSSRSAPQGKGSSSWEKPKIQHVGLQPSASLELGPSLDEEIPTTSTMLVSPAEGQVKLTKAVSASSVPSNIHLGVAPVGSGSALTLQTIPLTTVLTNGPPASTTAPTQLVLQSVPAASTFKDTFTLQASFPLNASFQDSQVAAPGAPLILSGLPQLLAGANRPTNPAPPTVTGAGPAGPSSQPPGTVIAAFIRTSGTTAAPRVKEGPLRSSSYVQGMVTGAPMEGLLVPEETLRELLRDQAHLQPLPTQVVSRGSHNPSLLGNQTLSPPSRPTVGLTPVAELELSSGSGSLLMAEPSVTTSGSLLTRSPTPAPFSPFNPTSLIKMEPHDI
# ELF1, sequence (P32519 whole entry): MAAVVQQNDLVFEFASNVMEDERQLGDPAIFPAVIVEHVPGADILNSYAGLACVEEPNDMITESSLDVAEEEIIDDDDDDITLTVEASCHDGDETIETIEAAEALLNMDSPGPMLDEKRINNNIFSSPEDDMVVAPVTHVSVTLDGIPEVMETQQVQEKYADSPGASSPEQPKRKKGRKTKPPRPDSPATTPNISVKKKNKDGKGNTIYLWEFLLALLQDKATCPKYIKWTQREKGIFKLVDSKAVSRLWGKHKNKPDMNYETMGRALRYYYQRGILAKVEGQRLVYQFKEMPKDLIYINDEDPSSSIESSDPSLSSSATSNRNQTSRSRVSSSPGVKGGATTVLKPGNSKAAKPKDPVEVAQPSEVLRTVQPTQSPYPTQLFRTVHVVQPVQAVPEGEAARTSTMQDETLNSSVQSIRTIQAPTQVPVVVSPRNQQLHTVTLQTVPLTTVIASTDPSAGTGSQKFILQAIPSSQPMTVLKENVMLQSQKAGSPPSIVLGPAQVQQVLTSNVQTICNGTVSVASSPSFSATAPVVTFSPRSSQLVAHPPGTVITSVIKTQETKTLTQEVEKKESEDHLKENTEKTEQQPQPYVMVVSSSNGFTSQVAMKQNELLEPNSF
# HSF1, sequence (Q00613 whole entry): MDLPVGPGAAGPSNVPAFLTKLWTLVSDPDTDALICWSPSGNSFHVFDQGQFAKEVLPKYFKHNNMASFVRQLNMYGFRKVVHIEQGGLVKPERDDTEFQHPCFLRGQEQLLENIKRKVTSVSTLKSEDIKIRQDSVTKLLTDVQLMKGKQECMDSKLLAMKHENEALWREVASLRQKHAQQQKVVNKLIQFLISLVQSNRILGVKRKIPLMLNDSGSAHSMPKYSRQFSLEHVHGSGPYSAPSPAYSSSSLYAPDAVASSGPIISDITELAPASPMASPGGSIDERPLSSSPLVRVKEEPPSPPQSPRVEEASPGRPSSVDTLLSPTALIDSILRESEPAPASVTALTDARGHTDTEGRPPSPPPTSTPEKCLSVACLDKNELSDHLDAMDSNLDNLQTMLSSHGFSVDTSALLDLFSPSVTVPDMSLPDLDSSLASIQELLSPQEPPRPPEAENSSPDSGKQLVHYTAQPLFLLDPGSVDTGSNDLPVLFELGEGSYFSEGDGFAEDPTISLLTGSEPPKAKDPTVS
# CRX, sequence (O43186 whole entry): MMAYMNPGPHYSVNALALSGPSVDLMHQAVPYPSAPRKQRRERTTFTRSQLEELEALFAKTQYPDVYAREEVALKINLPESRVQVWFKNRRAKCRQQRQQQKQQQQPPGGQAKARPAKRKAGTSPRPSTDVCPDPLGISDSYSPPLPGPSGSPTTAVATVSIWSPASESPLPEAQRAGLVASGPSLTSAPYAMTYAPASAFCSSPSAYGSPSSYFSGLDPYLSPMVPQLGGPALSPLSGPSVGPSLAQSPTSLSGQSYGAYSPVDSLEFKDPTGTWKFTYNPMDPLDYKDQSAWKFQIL
sequence,measurement,setting,value
CACGCT,binding signal,[1],"1.42 fold enrichment (6-mer frequency, TF over GST control)"
same,binding signal,[2],"1.36 fold enrichment (6-mer frequency, TF over GST control)"
same,binding signal,[3],"1.36 fold enrichment (6-mer frequency, TF over GST control)"
same,binding signal,[4],"1.4 fold enrichment (6-mer frequency, TF over GST control)"
same,binding signal,[5],"1.34 fold enrichment (6-mer frequency, TF over GST control)"
same,binding signal,[6],"1.44 fold enrichment (6-mer frequency, TF over GST control)"
same,binding signal,[7],"1.33 fold enrichment (6-mer frequency, TF over GST control)"
same,binding signal,[8],"1.37 fold enrichment (6-mer frequency, TF over GST control)"
same,binding signal,[9],"1.35 fold enrichment (6-mer frequency, TF over GST control)"
same,binding signal,[10],"1.32 fold enrichment (6-mer frequency, TF over GST control)"
same,binding signal,[11],"1.34 fold enrichment (6-mer frequency, TF over GST control)"
same,binding signal,[12],"1.19 fold enrichment (6-mer frequency, TF over GST control)"
same,binding signal,[13],"1.23 fold enrichment (6-mer frequency, TF over GST control)"
same,binding signal,[14],"1.43 fold enrichment (6-mer frequency, TF over GST control)"
same,binding signal,[15],"1.36 fold enrichment (6-mer frequency, TF over GST control)"
same,binding signal,[16],"1.27 fold enrichment (6-mer frequency, TF over GST control)"
same,binding signal,[17],"1.4 fold enrichment (6-mer frequency, TF over GST control)"
same,binding signal,[18],"1.17 fold enrichment (6-mer frequency, TF over GST control)"
same,binding signal,[19],"1.34 fold enrichment (6-mer frequency, TF over GST control)"
